Screening data as filed in PubChem BioAssay.
CRFBP-R2 block = antagonists of CRF-BP/CRF-R2 complex, primary screen, cell-based, HEK293, calcium dye fluorescence, uHTS. CRF-induced calcium fluorescence. AID 588475, 2011. inhibition, % at 11.8 µM. 350,000 tested, 0.59% active;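 active = inhibition of the ligand-induced calcium signal above about 50% at the single tested concentration, limit read from the data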
CRFR2-BP ag = agonists of CRF-BP/CRF-R2 complex, primary screen, cell-based, HEK293, calcium dye fluorescence, uHTS; activation, % at 13.2 µM; 350,000 tested, 0.46% active; AID 588473, 2011; CRF-binding protein / CRF receptor 2 complex (human); calcium dye fluorescence (FLIPR); percent of saturating CRF peptide response;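 active = activation of at least 50%, plus an integration ratio under a set limit after plate pattern correction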;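 note: plate controls were neutral control wells without compound for no effect and CRF at EC100 for full effect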
FAS-TE inh = FAS thioesterase domain inhibitors, primary screen, biochemical, fluorescence intensity, uHTS; Fatty acid synthase (Homo sapiens), P49327; recombinant FAS-TE, OMFH fluorogenic substrate, fluorescence endpoint; inhibition, % at 15 µM; 360,000 tested, 0.67% active;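 active = compounds whose normalised, plate-corrected inhibition of enzyme fluorescence in the single-dose primary screen is 50% or more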;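 note: 0% = DMSO with enzyme and 100% = substrate without enzyme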
aDG glyco act = activators of alpha-DG glycosylation, primary screen, uHTS, Pro5-aDG cells, AlphaScreen; alpha-DG glycosylation AlphaScreen (IIH6); 0% Pro5, 100% B10-LARGE cell signal; activation, % at 10 µM; 360,000 tested, 0.22% active; AID 624168, 2012;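 active = activation of at least 8% versus controls, or a plate z-score of at least 8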;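 note: Pro5 are CHO cells carrying HIG-tagged alpha-DG that lacks glycosylation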
PfGluPho inh = PfG6PD enzyme inhibitors, primary screen, biochemical, fluorescence intensity, uHTS; PfGluPho enzyme, NADPH resazurin-diaphorase fluorescence; inhibition, % at 20 µM; 350,000 tested, 0.78% active; AID 504690, 2011;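 active = inhibition reaching at least a set limit at 20 µM in the primary screen, cut at about 59% in these data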;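 note: 0% = DMSO wells with substrate and 100% = DMSO wells lacking glucose-6-phosphate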
Cardio protect = cardioprotection against H2O2-induced cell death, primary screen, uHTS, H9c2 cells, ATPLite luminescence; protection from H2O2 cell death, % at 20 µM; H9c2 cardiomyocytes, H2O2 injury protection, 2 h; AID 588492, 2011; 360,000 tested, 0.63% active;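 active = compounds giving at least 50% protection of heart cells from peroxide-induced death in the single-dose screen, raw or plate-pattern-corrected value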;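 note: 0% = DMSO wells with peroxide and 100% = DMSO wells without peroxide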
An asterisk follows results filed as active; . = no result given. This is a sample that favours compounds with a hit; in the whole collection about 3.2% have one here.

SMILES	CRFBP-R2 block	CRFR2-BP ag	FAS-TE inh	aDG glyco act	PfGluPho inh	Cardio protect
CCCCn1c(N)c(N(CC(C)C)C(=O)c2cc3ccccc3cc2OC)c(=O)[nH]c1=O	4.0	-0.6	-2.3	-0.5	12.2	-2.0
CC(=O)Nc1ccc(S(=O)(=O)N2CCC(NC(C)=O)(c3cccc(F)c3)CC2)cc1	51.2*	-6.7	5.8	0.0	-21.1	-5.8
CCS(=O)(=O)c1ccc2c(c1)N(S(C)(=O)=O)CC(C(=O)NC1CC1)O2 (stereo unspecified)	-23.0	0.2	-4.7	0.1	-0.6	0.8
CCOC(=O)c1c2c3c(cccc3[nH]c1=O)C(=O)c1ccccc1-2	-14.2	7.3	-4.7	-0.2	12.8	15.7
NC(=O)c1oc2ccccc2c1NC(=O)c1ccco1	-3.4	0.9	0.2	-0.3	21.6	71.7*
N#Cc1ccc(CN(Nc2ccccc2)c2ccccc2)cc1	55.7*	-2.4	24.2	-0.2	2.1	-6.5
N#CC(C#N)=C1C=CC=CN1/C(=C\c1ccco1)C(=O)c1ccc(Br)cc1	-50.4	18.0	17.4	-0.4	59.3*	-16.6
COc1ccc(OC)c(C2=NS(=O)(=O)N(C)C(C(=O)Nc3ccc(F)cc3F)=C2)c1	5.6	-1.3	14.5	0.2	4.3	-5.7
Oc1ccc(N=Cc2ccc(-c3cccs3)s2)cc1	0.1	0.3	5.5	0.2	71.6*	-10.5
CC1=Nc2ccccc2/C1=C/c1c(N)n2c(S(=O)(=O)CC(C)C)nsc2nc1=O	60.6*	-1.8	5.7	-0.1	-46.8	-0.8
Cc1ccc(S(=O)(=O)/N=C(/Sc2ccccc2C(=O)O)c2ccccc2)cc1	-9.5	18.5	16.1	-0.1	-13.1	-3.3
Cc1ccc(S(=O)(=O)c2nnn3c2nc(N2CCOCC2)c2ccccc23)c(C)c1	106.3*	-0.7	41.5	0.2	-3.0	6.8
Nc1ccc(S(=O)(=O)N2CCC(Cc3ccccc3)CC2)cc1	11.0	2.8	16.0	0.0	-7.3	-11.1
O=c1cc(-c2ccccc2Cl)oc2c(NS(=O)(=O)c3cc(Cl)cc(Cl)c3O)ccc(O)c12	4.3	81.2*	67.5*	0.0	-19.0	-27.1
CC1Sc2ccc(S(=O)(=O)N3CCC(C(=O)NCC(C)c4ccccc4)CC3)cc2NC1=O (stereo unspecified)	52.6*	1.4	4.4	0.4	11.9	-6.0
CCOc1ccccc1N1C(=O)c2ccc(S(=O)(=O)c3ccc(C(=O)O)cc3)cc2C1=O	1.3	-0.2	-3.2	0.1	-8.0	-1.0
COc1ccc(C=C2C(=O)c3ccccc3C2=O)cc1O	66.1*	-0.7	-4.5	0.1	17.3	-3.5
Cn1c(COc2ccccc2)nnc1SCC(=O)c1cccc([N+](=O)[O-])c1	59.3*	1.5	20.2	0.1	18.7	-1.2
Cc1nc(C#N)c(N/N=C/c2c(F)cccc2Cl)o1	5.6	-1.4	-0.9	-0.1	30.9	10.3
COc1ccnc(Oc2ccccc2)c1C(N)=O	-3.2	3.0	-2.7	-0.4	22.1	-2.3
COC(=O)CN1C(=O)COc2ccc(S(=O)(=O)NCc3ccc(Cl)cc3)cc21	99.3*	1.0	-1.7	0.1	-4.1	4.3
Cc1ccc(-c2cc(C(=O)O)c3cc(Br)ccc3n2)o1	10.1	0.2	-6.7	0.1	75.3*	2.3
COc1ccc(-n2c(O)c(/C=N/NS(=O)(=O)c3cc(C)ccc3C)c3ccccc3c2=O)cc1OC	-153.8	111.0*	-43.8	-0.4	-7.7	-3.3
CC/C(=N\OC(=O)c1ccc(OC(C)C)cc1)c1ccc(C)cc1	7.2	4.1	20.5	0.2	1.1	-15.0
CC1CC(C)CN(S(=O)(=O)N2CCC(C(=O)NCCc3ccccc3)CC2)C1 (stereo unspecified)	-3.0	-0.3	0.7	-0.2	-4.5	-3.3
SMILES	CRFBP-R2 block	CRFR2-BP ag	FAS-TE inh	aDG glyco act	PfGluPho inh	Cardio protect
COc1cccc2ccc(CC(O)(c3ccccc3)c3ccccc3)nc12	58.4*	4.4	24.8	0.2	12.7	4.9
Cc1ccc(NC2=C/C(=N/S(=O)(=O)c3cccs3)c3ccccc3C2=O)cc1C	-4.1	0.6	-6.6	0.3	-2.9	-15.2
COC(=O)C1=NN(c2ccccc2)C2(S1)SC(C(C)=O)=C(C)N2c1ccccc1 (stereo unspecified)	65.2*	-1.1	20.0	-0.2	-7.8	2.7
COc1ccc(C2=Nn3c(C)nnc3SC2)cc1	-8.0	-0.5	-4.2	-0.3	0.8	-4.3
O=C(NNC(=O)c1oc2ccccc2c1-n1cccc1)c1ccco1	96.5*	-3.2	-1.2	0.0	-2.9	-3.7
COc1ccc(OC)c(NC(=O)c2[nH]c(C)c(C(C)=O)c2C)c1	76.8*	-3.3	-0.8	0.0	5.4	9.4
CCCCNC(=O)c1cn(CC)c2ccc(S(=O)(=O)N3CCCCCC3)cc2c1=O	59.8*	1.6	43.6	0.9	9.9	-5.1
COc1ccc(NC(=O)N(C)C[C@H]2Oc3c(NC(=O)Nc4ccc(C(F)(F)F)cc4)cccc3C(=O)N([C@H](C)CO)C[C@@H]2C)cc1	-19.9	5.9	61.7*	-0.5	8.0	58.9*
COc1ccc(N(CC(=O)Nc2cc([N+](=O)[O-])ccc2C)S(C)(=O)=O)cc1OC	-2.3	1.4	2.1	-0.2	-4.0	4.7
CC1CC(C)(C)N(C(=O)CN2C(=O)c3ccccc3C2=O)c2ccccc21 (stereo unspecified)	-131.6	113.8*	24.1	-0.3	1.2	0.6
CCCCNC(=O)O/N=C(\N)CS(=O)(=O)C(C)(C)C	0.7	3.1	-1.8	0.1	-1.4	0.8
Cc1cccc(S(=O)(=O)NCCC(=O)OCC(=O)Nc2ccc(C#N)cc2)c1	-16.3	0.2	-0.3	-0.2	-5.8	1.0
O=C1c2ccccc2-c2onc3ccc(NCCCn4ccnc4)c1c23	-166.0	193.5*	.	.	10.7	.
O=C(O)CSc1nnc(-c2ccc(Cl)cc2Cl)n1-c1ccccc1	11.3	0.4	-2.4	-0.1	-0.8	-0.2
CCOC(=O)/C(=C\C=C1/Sc2ccccc2N1CC)C(C)=O	-370.1	312.6*	-70.3	-0.1	33.3	-2.8
O=C1C(=O)N(Cc2ccccc2)C(=O)N1CCOc1ccccc1	3.5	1.4	1.2	0.1	-8.9	8.8
